Measured values published in PubChem BioAssay (Tox21).
Several values for one entry are separate records, joined by “and”; a condition that tells them apart may be missing. Identical values can stand only once. Inconclusive results are not listed. Entries that show only a call come without a potency. The source holds several records for some structures; these can differ, active in one and inactive in another. Activity calls are given as the source filed them. Unless noted, calls come from the whole dose curve.

Assays:
[1] = qHTS assay to identify small molecule agonists of the vitamin D receptor (VDR) signaling pathway - cell viability counter screen (AID 743224; active = well fitted curve in the direction sought with a large enough effect in the repeat runs; an effect the other way counts as inactive or inconclusive; note: nearly all actives have a fitted effect of over 50% in size; note: potency is the fitted concentration of half-maximal effect)
In short: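 Counter screen run in the same wells as the VDR-bla reporter assay: CellTiter-Glo luminescence, 30 min at room temperature, after 16 h compound treatment at 37C of cells pre-plated for 4 h.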

[2] = qHTS assay to identify small molecule antagonists of the vitamin D receptor (VDR) signaling pathway - cell viability counter screen (AID 743225; active = well fitted curve in the direction sought with a large enough effect in the repeat runs; an effect the other way counts as inactive or inconclusive; note: nearly all actives have a fitted effect of over 50% in size; note: potency is the fitted concentration of half-maximal effect)
In short: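 In this counter screen, VDR-bla HEK 293T cells receive test compound plus 3 nM final calcitriol for 16 h at 37C. Room-temperature steps of 2 h with the beta-lactamase substrate, then 30 min with CellTiter-Glo, precede the luminescence read.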

[3] = qHTS assay to identify small molecule agonists of the NFkB signaling pathway - cell viability counter screen (AID 1159515); note: nearly all actives have a fitted effect of over 55% in size; note: potency is the fitted concentration of half-maximal effect
In short: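 Read by CellTiter-Glo luminescence (30 min, room temperature) in the wells also used for the beta-lactamase FRET read. ME-180 NFkB-bla cells at 2,000 per well were plated overnight, then exposed to compound for 5 hr at 37 C.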

[4] = qHTS assay to identify small molecule agonists of the endoplasmic reticulum stress response signaling pathway (AID 1159516; active = well fitted activation curve with a large enough effect in the signal ratio in the repeat runs, not every such curve was filed as active; the % refers to the signal ratio)
In short: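 Ratiometric FRET readout (405 nm excitation; 460 and 530 nm emission) of a beta-lactamase gene driven by the ER stress response element, after 2 hr substrate loading. HeLa ESRE-bla cells were seeded overnight and treated with compounds for only 5 hr at 37 C.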

[5] = qHTS assay to identify small molecule antagonists of the retinoid-related orphan receptor gamma (ROR-gamma) signaling pathway - cell viability counter screen (AID 1159520; active = well fitted curve in the direction sought with a large enough effect in the repeat runs; an effect the other way counts as inactive or inconclusive; note: nearly all actives have a fitted effect of over 50% in size; note: potency is the fitted concentration of half-maximal effect)
In short: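 Tet-on ROR gamma CHO cells were given compounds for 2 hr, then doxycycline hyclate at 1 uM final, and incubated 16 hr at 37 C. Viability was measured as ATP content by CellTiter-Glo luminescence.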

[6] = biological target: Nuclear receptor ROR-gamma (Homo sapiens) (UniProt P51449); experiment: qHTS assay to identify small molecule antagonists of the retinoid-related orphan receptor gamma (ROR-gamma) signaling pathway (AID 1159521; active = well fitted curve in the direction sought with a large enough effect in the repeat runs; an effect the other way counts as inactive or inconclusive; note: nearly all actives have a fitted effect of over 50% in size; note: potency is the fitted concentration of half-maximal effect)
In short: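 Screening format: cell-based luciferase reporter in CHO cells with doxycycline-inducible RORγ. Compound pre-exposure lasts 2 h, doxycycline is 1 uM final, induction runs 16 h at 37 C, and ONE-Glo luminescence is read.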

[7] = qHTS assay to identify small molecule agonists of the AP-1 signaling pathway - cell viability counter screen (AID 1159525); note: nearly all actives have a fitted effect of over 55% in size; note: potency is the fitted concentration of half-maximal effect
In short: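 Same-well cytotoxicity counter screen of the Tox21 10K library in ME-180 cells. The readout is ATP-dependent luminescence after 5 h compound treatment. Data are normalised to DMSO and tetra n-octyl ammonium bromide controls.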

[8] = qHTS assay to identify small molecule agonists of the AP-1 signaling pathway (AID 1159526)
[9] = qHTS assay to identify small molecule agonists of the endoplasmic reticulum stress response signaling pathway - cell viability counter screen (AID 1159517); note: nearly all actives have a fitted effect of over 50% in size; note: potency is the fitted concentration of half-maximal effect
In short: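 In parallel with the ESRE reporter read, cytotoxicity was scored by CellTiter-Glo luminescence (30 min, room temperature) on HeLa ESRE-bla cells dosed for 5 hr.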

Row | Compound | Potency [1] | Potency [2] | Potency [3] | Potency [4] | Potency [5] | Potency [6] | Potency [7] | Potency [8] | Potency [9]
1 | O=C(O)CC(O)C(=O)O (configuration not stated) | inactive | inactive | inactive | inactive | inactive | inactive | inactive | inactive | 
2 | CCCCC(CC)C(=O)O (configuration not stated) | inactive | inactive | inactive | inactive | inactive | inactive | inactive | inactive | 
3 | O=S1(=O)OC(c2ccc(O)cc2)(c2ccc(O)cc2)c2ccccc21 | inactive | inactive | inactive | inactive | inactive | inactive | inactive | inactive | 
4 | CCCc1cc(=O)[nH]c(=S)[nH]1 | inactive | inactive | inactive | inactive | inactive |  | inactive | inactive | inactive
5 | CN(N=O)C(=O)N[C@@H]1[C@@H](O)[C@H](O)[C@@H](CO)O[C@@H]1O | inactive | inactive | inactive | inactive | inactive |  | inactive | inactive | inactive
6 | NC(CO)(CO)CO | inactive | inactive | inactive | inactive | inactive |  | inactive | inactive | inactive
7 | COc1ccc(C(Cl)=C(c2ccc(OC)cc2)c2ccc(OC)cc2)cc1 | inactive | inactive | inactive | inactive | inactive |  | inactive | inactive | inactive
8 | CS(=O)(=O)OCCCCOS(C)(=O)=O | inactive | inactive | inactive | inactive | inactive |  | inactive | inactive | inactive
9 | Cc1ccc(S(=O)(=O)O)cc1 | inactive | inactive | inactive | inactive | inactive |  | inactive | inactive | inactive
10 | CCCCOC(=O)c1ccc(O)cc1 | inactive | inactive | inactive | inactive | inactive | inactive | inactive | inactive | 
11 | NC1CCCCC1 | inactive | inactive | inactive | inactive | inactive |  | inactive | inactive | inactive
12 | CCCCCCc1ccc(O)cc1O | 38.9 µM (active) and inactive | 49 µM (active) | inactive | inactive | 61.3 µM (active) and inactive |  | 43.8 µM (active) and inactive |  | inactive
13 | NC(=O)c1cccnc1 | inactive | inactive | inactive | inactive | inactive | inactive | inactive | inactive | 
14 | O=C1OC2(c3ccccc31)c1cc(Br)c(O)c(Br)c1Oc1c2cc(Br)c(O)c1Br | inactive | inactive | inactive |  | inactive | inactive | inactive | inactive | inactive
15 | O=C1c2c(O)cccc2Cc2cccc(O)c21 | inactive | inactive | inactive |  | inactive |  | inactive | inactive | inactive
16 | Cc1cc(C)nc(NS(=O)(=O)c2ccc(N)cc2)n1 | inactive | inactive | inactive | inactive | inactive |  | inactive | inactive | 
17 | CCCC[P+](CCCC)(CCCC)CCCC | inactive | inactive | inactive | inactive | inactive |  | inactive | inactive | 
18 | Cc1ncc([N+](=O)[O-])n1C | inactive | inactive | inactive | inactive | inactive |  | inactive | inactive | 
19 | CCCCNC(=O)NS(=O)(=O)c1ccc(C)cc1 | inactive | inactive | inactive | inactive | inactive |  | inactive | inactive | 
20 | CC1(C)S[C@@H]2[C@H](NC(=O)[C@H](N)c3ccccc3)C(=O)N2[C@H]1C(=O)O | inactive | inactive | inactive | inactive | inactive |  | inactive | inactive | 
21 | Cn1c(=O)c2c(ncn2C)n(C)c1=O | inactive | inactive | inactive | inactive | inactive |  | inactive | inactive | 

Row | Compound | Potency [1] | Potency [2] | Potency [3] | Potency [4] | Potency [5] | Potency [6] | Potency [7] | Potency [8] | Potency [9]
22 | CCOc1ccc(NC(C)=O)cc1 | inactive | inactive | inactive | inactive | inactive |  | inactive | inactive | 
23 | CC1(C)O[C@@H]2C[C@H]3[C@@H]4CCC5=CC(=O)C=C[C@]5(C)[C@@]4(F)[C@@H](O)C[C@]3(C)[C@]2(C(=O)CO)O1 | inactive | inactive | inactive | inactive | inactive |  | inactive | inactive | 
24 | CC(=O)C(=O)O | inactive | inactive | inactive | inactive | inactive |  | inactive | inactive | 
25 | C=C(C)C(=O)OCC(C)O (configuration not stated) | inactive | inactive | inactive | inactive | inactive |  | inactive | inactive | 
26 | CCCCCCCCCCCC[N+](C)(C)Cc1ccccc1 | 27 µM (active) and 29.9 µM (active) and 13.3 µM (active) | 19.1 µM (active) and 15 µM (active) and 21.3 µM (active) | 53.9 µM (active) and 47.4 µM (active) and 23.9 µM (active) |  | 67.3 µM (active) and 66.4 µM (active) and inactive |  | 23.9 µM (active) |  | 17 µM (active) and 21.2 µM (active) and 26.8 µM (active)
27 | CC(=O)CCC(=O)O | inactive | inactive | inactive | inactive | inactive |  | inactive | inactive | 
28 | CC(=O)CC(c1ccccc1)c1c(O)c2ccccc2oc1=O (configuration not stated) | inactive | inactive | inactive | inactive | inactive |  | inactive | inactive | 
29 | C[C@](N)(Cc1ccc(O)c(O)c1)C(=O)O | inactive | inactive | inactive | inactive | inactive |  | inactive | inactive | 
30 | CCCCC1(COC(=O)CCC(=O)O)C(=O)N(c2ccccc2)N(c2ccccc2)C1=O | inactive | inactive | inactive | inactive | inactive |  | inactive | inactive | 
31 | CCOC(N)=O | inactive | inactive | inactive | inactive | inactive |  | inactive | inactive | 
32 | CN1[C@@H]2CC(OC(=O)[C@H](CO)c3ccccc3)C[C@H]1[C@@H]1O[C@@H]12 (some centres not stated) | inactive | inactive | inactive | inactive | inactive |  | inactive | inactive | 
33 | CNNCc1ccc(C(=O)NC(C)C)cc1 | inactive | inactive | inactive | inactive | inactive |  | inactive | inactive | 
34 | O=C1NS(=O)(=O)c2ccccc21 | inactive | inactive | inactive | inactive | inactive |  | inactive | inactive | 
35 | CC(C)NCC(O)c1ccc(O)c(O)c1 (configuration not stated) | inactive | inactive | inactive | inactive | inactive |  | inactive | inactive | 
36 | Nc1c2c(nc3ccccc13)CCCC2 | inactive | inactive | inactive |  | inactive |  | inactive | inactive | inactive
37 | O=C1NC(=O)C(c2ccccc2)(c2ccccc2)N1 | inactive | inactive | inactive | inactive | inactive |  | inactive | inactive | 
38 | CN(C)C(=S)SC(=S)N(C)C | 1.26 µM (active) and 692 nM (active) and 1.06 µM (active) | inactive | 5.02 µM (active) and 977 nM (active) and 6.74 µM (active) |  | 2.37 µM (active) | 703 nM (active) and 770 nM (active) and 1.06 µM (active) | 11.2 µM (active) and 5.49 µM (active) and 16.9 µM (active) |  | inactive
39 | CN(C)CCOC(C)(c1ccccc1)c1ccccn1 (configuration not stated) | inactive | inactive | inactive | inactive | inactive |  | inactive | inactive | 
40 | CC(C)c1c(C(=O)Nc2ccccc2)c(-c2ccccc2)c(-c2ccc(F)cc2)n1CC[C@@H](O)C[C@@H](O)CC(=O)O | inactive | inactive | inactive | inactive |  |  | inactive | inactive | 
41 | CCCCCCCCCCCCCCCC[N+](C)(C)Cc1ccccc1 | 31.9 µM (active) and 8.86 µM (active) and 26.6 µM (active) | 45 µM (active) and 17.7 µM (active) and 21.3 µM (active) | 56.7 µM (active) and 49.8 µM (active) and 21.3 µM (active) |  | 70.8 µM (active) and 55.5 µM (active) and 29.8 µM (active) | 56.2 µM (active) and 27.8 µM (active) and 13.3 µM (active) | 40.1 µM (active) and 49.8 µM (active) and 23.9 µM (active) |  | 
42 | CC/C(=C(\c1ccccc1)c1ccc(OCCN(C)C)cc1)c1ccccc1 |  | inactive and 15.6 µM (active) and 21.3 µM (active) | 26.8 µM (active) [middle of 5 runs] |  | 61.1 µM (active) [middle of 4 runs] | 27.5 µM (active) [middle of 5 runs] | 23.9 µM (active) [middle of 5 runs] |  | 
